Rows were chosen to be rich in hits. Some 11% of all compounds tested hit in one or more screens of this group.
JMJD2A Tudor inh – qHTS Assay for Inhibitors of JMJD2A-Tudor Domain; AID 504339, 2011; 390,000 compounds, 4.4% hits; Potency, µM (titrated, usually from 114 µM), inactives show top-dose activity change, negative = inhibition, hits mostly inhibitors; Lysine-specific demethylase 4A (Homo sapiens), O75164; AlphaScreen JMJD2A-Tudor / H3K4me3 peptide binding; note: potency is the fitted concentration of half-maximal effect; % is set by controls: 0 for no effect and ±100 for the full control effect; nearly all actives have a fitted effect of over 50% in size
L3MBTL1 inh – qHTS Assay for the Inhibitors of L3MBTL1; Lethal(3)malignant brain tumor-like protein 1 (Homo sapiens), Q9Y468; Potency, µM (series often up to 57.1 µM), without a hit: at the highest dose activity, negative = inhibition, usual class: inhibitors; AID 485360, 2010; 230,000 compounds, 0.66% hits; AlphaScreen L3MBTL1–H3K9me1 peptide binding; note: potency is the fitted concentration of half-maximal effect; % is set by controls: 0 for no effect and ±100 for the full control effect; nearly all actives have a fitted effect of over 60% in size
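L3MBTL1 50 nM + b-AHA-H3(1-15)K9me1 75 nM, 30 min RT; compound added, 30 min RT; streptavidin donor/Ni-chelate acceptor beads 10 ug/mL each final, 30 min RT dark; AlphaScreen read.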
HP1b binding inh – HTS for Inhibitors of HP1-beta Chromodomain Interactions with Methylated Histone Tails; Chromobox protein homolog 1 (Homo sapiens), P83916; AlphaScreen HP1-beta / biotin-H3K9me3 peptide binding; Potency, µM (top dose mostly 114 µM), inactives show at the top dose activity change, negative = inhibition, usual class: inhibitors; 390,000 compounds, 0.56% hits; note: potency is the fitted concentration of half-maximal effect; nearly all actives have a fitted effect of over 70% in size
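Compound inhibition of the preformed complex between 50 nM HP1-beta and 50 nM biotinylated H3K9me3 peptide was read by AlphaScreen. Buffer was PBS pH 7.4 with 0.01% Tween-20. Incubations ran 30 min at room temperature, with 10 ug/mL donor/acceptor beads.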
BAZ2B block – qHTS Assay for Inhibitors of BAZ2B | AID 504333, 2011 | Bromodomain adjacent to zinc finger domain protein 2B (Homo sapiens), Q9UIF8 | AlphaScreen BAZ2B-H3K14Ac peptide displacement | 360,000 compounds, 4.4% hits | Potency, µM (top dose mostly 114 µM), without a hit: at the highest dose activity change, negative = inhibition, hits mostly inhibitors; note: potency is the fitted concentration of half-maximal effect; % is set by controls: 0 for no effect and ±100 for the full control effect; nearly all actives have a fitted effect of over 60% in size
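BAZ2B (50 nM) with biotin-H3(5-23)K14Ac peptide (50 nM) in PBS pH 7.4, 0.01% Tween-20, preformed 30 min, then compound 30 min at room temperature; top concentration 110uM. AlphaScreen streptavidin donor/nickel chelate acceptor beads (10 ug/mL final), 20 min dark, signal read.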
PI5P4Ka inh – qHTS for Inhibitors of phosphatidylinositol 5-phosphate 4-kinase (PI5P4K). AID 652105, 2013. PI5P4Kalpha enzyme, ADP-Glo luminescence, 60 min; active compounds read low. max response, %. Phosphatidylinositol 5-phosphate 4-kinase type-2 alpha (Homo sapiens), P48426. 330,000 compounds, 1.2% hits; active = max response of -50% or lower; inconclusive = between -30% and -50%; inactive = -30% or higher; note: value at the top dose of about 77 µM; % is set by controls: 0 for no effect and ±100 for the full control effect
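Single end-point luminescence (ADP-Glo) quantified ADP from PI5P4Kalpha turnover; ATP 5 microM final, 1 h at RT, 0.1% CHAPS and 0.28 mM EGTA in HEPES pH 7.4.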
G9a block – qHTS Assay for Inhibitors of Histone Lysine Methyltransferase G9a; Potency, µM (top dose mostly 102 µM), inactives show top-dose activity, negative = inhibition, most hits filed as inhibitors; G9a H3K9 monomethylation, AlphaScreen, 2 h; AID 504332, 2011; 350,000 compounds, 8.8% hits; note: potency is the fitted concentration of half-maximal effect; % is set by controls: 0 for no effect and ±100 for the full control effect; nearly all actives have a fitted effect of over 75% in size
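Methyltransferase reactions run at room temperature for 2 h (20 nM enzyme, 500 nM biotin-H3K9 peptide, 20 uM SAM) after a 15 min compound preincubation; product detected by AlphaScreen beads and anti-H3K9me1 antibody.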
An asterisk follows results filed as active; ? = inconclusive; . = no result given; [ ] = remark or other dose. Unless noted, calls come from the whole dose curve; as a rule, active = well fitted inhibition curve with a large enough effect; inconclusive = small, poorly fitted or top-dose-only effect; inactive = no such curve, though single readings can be large or run the other way.

SMILES	JMJD2A Tudor inh	L3MBTL1 inh	HP1b binding inh	BAZ2B block	PI5P4Ka inh	G9a block
C=CCN1C(=O)/C(=C\c2cccc(OC(=O)c3ccco3)c2)SC1=S	-28%	.	-10%	-25%	-2	79µM*
COc1ccc(CCNC(=O)CCc2c(C)c3cc4c(C)c(C)oc4cc3oc2=O)cc1OC	-14%	.	24%	-23%	.	-23%[59 µM]
C=CCN=c1scc(-c2ccccc2)n1/N=C/c1ccccn1	45µM*	-27%	28µM*	28µM*	1	?
COC(=O)c1sc(NC(=O)c2cc(-c3ccccc3)nc3ccccc23)c(C#N)c1C	-3%[57.1 µM]	-13%	7.9µM*	-33%	?	?
c1ccc2[nH]c(CCCc3nc4ccccc4[nH]3)nc2c1	-12%	2%	54%	-6%	2	56µM*
O=C(Nc1ccc(Br)cc1)C1CCN(c2ncccn2)CC1	-12%	.	42%	-10%	.	-3%[59 µM]
O=c1cc(-c2ccc(O)c(-c3c(O)cc(O)c4c(=O)cc(-c5ccc(O)cc5)oc34)c2)oc2cc(O)cc(O)c12	?	-17%	-12%	-37%	-96*	-6%
CC1CCCCC1NCC(=O)NCc1ccc(F)cc1 (stereo not drawn)	1.3µM*	6%	?	50µM*	5	10µM*
O=[N+]([O-])c1ccc(/C=C/c2ccc3cccc([N+](=O)[O-])c3n2)cc1	-19%	-15%	-6%	?	2	?
CCOc1ccc(/C=N/n2c(C3CCCCC3)n[nH]c2=S)cc1	?	.	9%	0%	-7	28µM*
CCCCN(C)CCCNC(=O)c1cc(Nc2ccc(OC)c(OC)c2)nc2ccccc12	?	.	-6%	-26%	-5	71µM*
COc1ccc(-n2c(C)cc(C=O)c2C)cc1Cl	-16%	-17%	2%	5%[57.1 µM]	2	13%
COc1cc(OC)cc(-c2nc3nc(C)c(CCC(=O)Nc4cc(C)cc(C)c4)c(C)n3n2)c1	5%	.	35%	-5%	.	3%[59 µM]
COCCCNC(=O)CCCn1c(=O)c2ccccc2n(CC(=O)Nc2ccc(C)cc2Cl)c1=O	-6%	.	13%	-26%	.	-10%[59 µM]
CNc1ccc(Br)cc(C(=O)/C=C/c2ccc3c(c2)OCO3)c1=O	40µM*	28µM*	?	40µM*	?	10µM*
CCCn1ccc2c(OCC(=O)Nc3ccc(C(F)(F)F)cc3)cccc2c1=O	-1%	.	25%	3%	.	10%[59 µM]
Cc1cc(NC(=O)c2ccc(NC(=O)CCS(=O)(=O)c3cccs3)cc2)ccc1Br	-4%	.	24%	2%	.	6%[59 µM]
Cc1oc2ccc(O)c(CN3CCOCC3)c2c1C(=O)c1ccc(Cl)cc1	-13%	-15%	3%	-39%	1	?
COC1=C(Br)C(=O)c2ncccc2C1=O	6.3µM*	.	10µM*	.	?	.
Cc1cccc(C)c1OCC(C)N (stereo not drawn)	-24%	.	19%	-36%	3	-2%[59 µM]
O=C(/C=C/c1ccc(F)cc1)Nc1nc2n(n1)C(c1ccc(Cl)cc1)C=C(c1ccccc1)N2 (stereo not drawn)	1%	.	35%	5%	.	-9%[59 µM]
COc1ccc(CNC(=O)c2ccc3c(c2)N(C)C(=O)C2CCCCN32)cc1OC (stereo not drawn)	-13%	.	20%[57 µM]	-3%	.	2%[59 µM]
COc1cc(/C=N/NC(=O)NC23CC4CC(CC(C4)C2)C3)ccc1O	-33%	.	1%	?	3	56µM*
O=C(C=P(c1ccccc1)(c1ccccc1)c1ccccc1)c1ccccc1-c1ccccc1C(=O)C=P(c1ccccc1)(c1ccccc1)c1ccccc1	45µM*	.	?	.	-65*	.
CCOc1ccc(OCC)c(NC(=O)c2cc(S(=O)(=O)N3CCCC3)cn2C)c1	-21%	.	15%	-5%	.	-25%[59 µM]
O=C(CN(CC1CCCO1)C(=O)CCC(=O)Nc1ccccn1)NCC1CCCO1 (stereo not drawn)	-10%	5%	17%	-3%	-7	?

Screening results from PubChem BioAssay.
